Here are results for 37 compounds from PubChem BioAssay AID651791 (National Center for Advancing Translational Sciences (NCATS), 2012).

Records with an inconclusive call do not appear. Active and inactive are the calls of the source. The call rests on the fitted dose curve; in most records, active means well fitted inhibition curve with a large enough effect; inconclusive means small, poorly fitted or top-dose-only effect; inactive means no such curve, though single readings can be large or run the other way.
Potency means the concentration at half of the fitted maximal effect.

The assay is described as follows: InCell qHTS Assay for Inhibitors of the mTORC1 Signaling Pathway in MEF (Tsc2-/-, p53-/-) Cells: Hit Validation.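 Further: phospho-S6 Ser235/236 signal normalized to propidium iodide cell count per well; nearly all actives have a fitted effect of over 75% in size.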 The conditions noted are these: phospho-rpS6 immunofluorescence, 24 h; activity change, negative = inhibition: at 38.3 µM (top of the series). In general terms: Quantitative high-throughput screening tests each substance at several concentrations.
`COc1ccc(Oc2nc3c(C)cccn3c(=O)c2/C=C(\C#N)c2nc3ccccc3[nH]2)cc1`: the activity change, negative = inhibition is -100%. Same read-out and setting: next, `CC1CCCN(CCCNC(=O)c2ccc3c(c2)N(Cc2ccc(Cl)cc2)C(=O)c2ccccc2S3(=O)=O)C1` (configuration not stated): -100%; `Cc1ccc2occ(CC(=O)Nc3ccc(Cl)c(C(F)(F)F)c3)c2c1`: -100%. On the same count and under the same terms, as for `CCCCN(C)C(=O)CSc1c2c(nc3ccc(Cl)cc13)CCCC2`, the figure is -100%; as for `Cc1nn(CC(=O)NCc2ccccc2Cl)c(=O)c2cccn12`, -100%; as for `CCOc1ccc(/C=C/c2nc3ccccc3n2S(=O)(=O)c2cccc(Cl)c2)cc1`, -100%. Turning to `CC(C)(C)C1CCc2c(sc(NC(=O)C3c4ccccc4Oc4ccccc43)c2C(N)=O)C1` (configuration not stated), the activity change, negative = inhibition is -100%.

For the compound `Cc1cccc(-n2nnnc2S(C)(=O)=O)c1`, the Potency was 3.29 µM (active).

For `N#C/C(=C\c1ccc(-c2ccc(F)cc2F)o1)c1nc2ccccc2[nH]1`, the activity change, negative = inhibition is -27.3%. For `CCS(=O)(=O)c1ncc(Cl)c(C(=O)N(Cc2ccccc2)c2ccc(OC)cc2)n1`, the Potency was 2.93 µM (active). `COc1ccc(-c2ccc(CCC(=O)O)n2-c2cc(Cl)ccc2O)cc1`: the activity change, negative = inhibition is -100%. Consider `COc1ccc(CNC(=O)c2cccc(N3CCCS3(=O)=O)c2)cc1OC`, for which the activity change, negative = inhibition is -100%.

With `CCC(C)n1c(SCc2c(F)cccc2Cl)nc2ccsc2c1=O` (configuration not stated), the activity change, negative = inhibition was -100%. On to `Cc1cccc(C(=O)Nc2c3c(nn2-c2ccc(Cl)cc2)CS(=O)(=O)C3)c1`, for which the activity change, negative = inhibition was -100%. Same read-out and setting: as for `COc1ccc(OCC(=O)Nc2ccc3nn(-c4ccc(OC)cc4)nc3c2)cc1`, the figure is -100%; as for `CCc1ccc(NC(=O)C2CCCN(S(=O)(=O)c3cccc4cccnc34)C2)cc1` (configuration not stated), -100%.

On to `CCCCS(=O)(=O)c1oc(-c2cccs2)nc1S(=O)(=O)c1ccccc1`, for which the Potency is 1.47 µM (active). For the compound `Cc1cc(-c2ccc(S(=O)(=O)Nc3cccc(C)c3C)s2)on1`, the activity change, negative = inhibition is -21.8%. Still for that read-out and setting: as for `CC(C)c1ccc(C2Sc3ccccc3NC3=C2C(=O)c2ccccc23)cc1` (configuration not stated), the figure is -100%. Turning to `CCN1CCN(C(=O)Cn2ncc3c4ccccc4n(Cc4c(C)cc(C)cc4C)c3c2=O)CC1`, the activity change, negative = inhibition was -100%. On the same count and under the same terms, next, `COC(=O)c1ccccc1NC(=O)Cn1c(=O)n(-c2ccc(C)cc2)c(=O)c2ccccc21`: -18.6%; `COC(=O)c1c(C)oc2ccc(N(C(=O)c3ccncc3)S(=O)(=O)c3ccc(OC)cc3)cc12`: -25.4%; `CCOc1ccccc1NC(=O)Cn1nnc(C(=O)NCc2cccs2)c1N`: -100%.

For `CCN(c1ccccc1)S(=O)(=O)c1ccc(NC(=O)c2nc(S(C)(=O)=O)ncc2Cl)cc1`, the Potency is 3.69 µM (active). For `Nc1c(C(=O)NCc2ccccc2)nnn1Cc1cccc(Br)c1`, the activity change, negative = inhibition was -100%. Regarding `O=C(NCc1ccccc1)c1nc(S(=O)(=O)Cc2ccccc2)ncc1Cl`, the Potency is 5.85 µM (active). For `Cc1ccc(-c2nn(C)c(=O)c3ccccc23)cc1S(=O)(=O)NCCCN(C)C`, the activity change, negative = inhibition was -100%. On the same count and under the same terms, as for `CCN1CCC(N(Cc2ccc(F)cc2)C(=O)Nc2ccc(C)c(F)c2)CC1`, the figure is -100%.

Consider `CCC(=O)C1=C(c2ccc(Cl)cc2)N(C(=O)CC)n2c(C)nnc2S1`, for which the Potency was 2.61 µM (active). Take `CCCCOc1cccc(C(=O)N2CCN(CCc3ccncc3)CC2)c1`: the activity change, negative = inhibition was -100%. On the same count and under the same terms, as for `Oc1ccc(NCc2ccccc2OCc2ccc(Cl)cc2)cc1`, the figure is -100%. On the same count and under the same terms, next, `Cc1cc(NCc2ccc(Cl)cc2)n2cnnc2n1`: -100%; `COc1ccccc1CCNC(=O)C1CCN(c2nnc(-n3cccc3CNc3ccc(C)cc3)s2)CC1`: -100%; `COC(=O)c1cc2sc(C)cc2n1Cc1ccccc1`: -100%. Turning to `Cc1ccc(-c2cc(C(=O)N3CCN(c4ccccc4)CC3)c3ccccc3n2)cc1C`, the activity change, negative = inhibition is -100%.

With `COc1ccc(C(F)(F)F)cc1NC(=O)c1sc2nc(-c3cccs3)ccc2c1N`, the activity change, negative = inhibition was -11%. For `COc1cccc(C(=O)Nc2ccc(-c3cc(C(F)(F)F)nn3-c3ccccc3)cc2)c1`, the activity change, negative = inhibition is -100%.
